Data on 6 sequences can be found in the supplement of paper PMC6555819.

Common to all, as to assay: PBM binding z-score (relative to random genomic background probes); higher = stronger binding; sequences stand for … in GC…GCGATTGACAGCGTAGAATGAAGG
Assay [1] deals with FXR:RXRa (NR concentration 270 nM, RXRa partner concentration 90 nM). An outline of the steps:
(§1)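 Scanned fluorescence from custom Agilent 4×180K protein-binding microarrays was regression-normalized. Binding z-scores use random background probes as reference. Ligand-free nuclear receptor dimers were incubated on the arrays for 1 h and detected with antibodies against each partner (one per run).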

For assay [2], the system named is LXRa:RXRa (NR concentration 270 nM, RXRa partner concentration 90 nM). The method in brief: as §1
Assay [3] relates to LXRa homodimer (NR concentration 270 nM). The method in brief: as §1
Assay [4] relates to LXRb:RXRa (NR concentration 270 nM, RXRa partner concentration 90 nM). The method in brief:
as §1

Assay [5] has as its system LXRb homodimer (NR concentration 270 nM). The method in brief:
as §1

Assay [6] relates to PPARa:RXRa (NR concentration 270 nM, RXRa partner concentration 90 nM). The method in brief:
as §1

For assay [7], the system named is PPARg:RXRa (NR concentration 180 nM, RXRa partner concentration 90 nM). An outline of the steps: as §1
The subject of assay [8] is PPARg:RXRa 270nM:90nM, anti-RXR (NR concentration 270 nM, RXRa partner concentration 90 nM). An outline of the steps: as §1
For assay [9], the system named is PPARg:RXRa 30nM:10nM, anti-RXR (NR concentration 30 nM, RXRa partner concentration 10 nM). An outline of the steps:
as §1

Assay [10] has as its system PPARg:RXRa 90nM:30nM, anti-RXR (NR concentration 90 nM, RXRa partner concentration 30 nM). An outline of the steps:
as §1

In assay [11] the test system is PPARg:RXRa DBDmut IVT, anti-RXR (DBD mutation: RXRa K156A/R161A, NR concentration 270 nM, RXRa partner concentration 90 nM). The method in brief: as §1
Assay [12] deals with PPARg:RXRa IVT, anti-PPARg (NR concentration 270 nM, RXRa partner concentration 90 nM). An outline of the steps: as §1
Assay [13] has as its system PPARg DBDmut:RXRa IVT, anti-PPARg (DBD mutation: PPARg1 K132A/R137A, NR concentration 270 nM, RXRa partner concentration 90 nM). The method in brief:
as §1

Assay [14] deals with PPARg DBDmut IVT, anti-PPARg (DBD mutation: PPARg1 K132A/R137A, NR concentration 270 nM). An outline of the steps: as §1
The test system of assay [15] is PPARg homodimer (NR concentration 180 nM). The method in brief:
as §1

For assay [16], the system named is PXR:RXRa (NR concentration 270 nM, RXRa partner concentration 90 nM). The method in brief:
as §1

For assay [17], the system named is PXR homodimer (NR concentration 270 nM). An outline of the steps: as §1
Assay [18] relates to RARa:RXR (NR concentration 270 nM, RXRa partner concentration 90 nM). An outline of the steps: as §1
Assay [19] has as its system RARa homodimer (NR concentration 270 nM). An outline of the steps: as §1
Assay [20] concerns RARb:RXRa (NR concentration 270 nM, RXRa partner concentration 90 nM). An outline of the steps:
as §1

On to TCTTGTAGATCAATTGAGGTTAAGAAAGTGCGCT, for which the PBM binding z-score was 1.19 in assay [1]; 2.94 in assay [2]; 0.265 in [3]; 1.56 in assay [4]; -0.0639 in [5]; 1.74 in [6]. Further, the PBM binding z-score in assay [7] was -0.433; in assay [8], 1.68; in [9], 2.94; in [10], 2.2; in assay [11], 2.06; in [12], 1.34. Moreover, the PBM binding z-score was 0.476 in assay [13]; 0.929 in assay [14]; 0.486 in [15]; 2.84 in assay [16]; 0.38 in assay [17]; 1.68 in [18]. Moreover, the PBM binding z-score in assay [19] amounted to 0.164; in [20], 0.758.
For the sequence ATATGTAGGTTAAGGGTCCTTCAGGTTGGTTCGC, the PBM binding z-score in assay [1] worked out at 0.735; in assay [2] it was 1.21; in [3], 0.278; in assay [4], 1.18; in assay [5], 0.267; in assay [6], 4.59. In addition, the PBM binding z-score in assay [7] turned out to be 8.87; in [8], 8.11; in [9], 8.31; in [10], 9.26; in assay [11] it was 7.65; in assay [12], 7.29. Further, the PBM binding z-score in assay [13] stood at 1.78; in assay [14], 0.916; in [15], 2.1; in assay [16] it was 1.1; in assay [17], 0.435; in assay [18], 1.23. Moreover, the PBM binding z-score in assay [19] was 0.703; in assay [20] it was 1.24.
With AGTCAAAGTTCAGCTAGGTAACGTAAGATATGCT, the PBM binding z-score in [1] is 3.9; in [2], 3.86; in assay [3] it was 1.68; in assay [4], 1.91; in [5], 0.177; in [6] it was 3.34. The PBM binding z-score worked out at 4.61 in assay [7]; 4.73 in [8]; 2.11 in [9]; 4.07 in [10]; 0.153 in assay [11]; 2.1 in [12]. Further, the PBM binding z-score was found to be 0.968 in assay [13]; 0.836 in assay [14]; 1.67 in [15]; 3.01 in assay [16]; 1.8 in assay [17]; 2.29 in [18]. In addition, the PBM binding z-score in [19] came out at 1.19; in assay [20], 4.37.
For ACTAGCCGGCCAAGTTTGGGTCACTCAAACAAAG, the PBM binding z-score in assay [1] is 0.307; in [2] it was 0.194; in assay [3], -0.183; in assay [4], 0.789; in assay [5], -0.664; in assay [6] it was 1.32. The PBM binding z-score in [7] is -0.0659; in assay [8], -0.198; in [9], -1.03; in assay [10], -0.301; in assay [11] it was -0.561; in assay [12] it was 0.67. Moreover, the PBM binding z-score in assay [13] is -0.942; in [14], -0.912; in [15], 0.449; in assay [16] it was 0.729; in [17] it was -0.476; in assay [18], 1.25. Moreover, the PBM binding z-score was -0.454 in assay [19] and 1.5 in assay [20].
As for CCTCGGAGGACAGAAGGTCAGAGCGGTCCGCTTT, the PBM binding z-score in [1] is 1.42; in assay [2] it was 1.8; in assay [3], 0.0694; in assay [4], 0.843; in [5], -0.863; in assay [6], 1.78. The PBM binding z-score is -0.185 in assay [7]; 0.642 in [8]; -0.618 in [9]; 0.0661 in assay [10]; 0.0292 in assay [11]; -0.0958 in assay [12]. The PBM binding z-score in assay [13] was -1.49; in assay [14], -1.9; in assay [15], 1.2; in assay [16] it was 1.91; in assay [17] it was -0.289; in [18] it was 1.91. The PBM binding z-score was determined as 0.122 in assay [19] and 3.18 in assay [20].
CCTAGTTGGTCAGGAGGTCTCACACCGGATATGA: the PBM binding z-score in [1] is 0.237; in [2], 0.219; in [3] it was 0.125; in assay [4], -0.00774; in assay [5], -0.246; in assay [6], 0.135. The PBM binding z-score in assay [7] is 0.469; in assay [8], 0.772; in assay [9] it was -0.0549; in assay [10], 0.338; in assay [11] it was 0.196; in assay [12], 1.02. The PBM binding z-score in assay [13] was -0.277; in assay [14], 0.59; in [15], 1.25; in assay [16], -0.0259; in assay [17], 0.521; in [18], 0.0681. Further, the results for the PBM binding z-score in assay [19] and in [20] were 1.06 and 0.838, respectively.
